TrxR1 substrate = rat thioredoxin reductase 1 substrate activity | 0.01% of 390,000 active | AID 588456 | Potency, µM (series often up to 114 µM) | purified TrxR1 substrate turnover, NADPH consumption readout; further: nearly all actives have a fitted effect of over 50% in size
Target sequence (O89049 whole entry, looked up): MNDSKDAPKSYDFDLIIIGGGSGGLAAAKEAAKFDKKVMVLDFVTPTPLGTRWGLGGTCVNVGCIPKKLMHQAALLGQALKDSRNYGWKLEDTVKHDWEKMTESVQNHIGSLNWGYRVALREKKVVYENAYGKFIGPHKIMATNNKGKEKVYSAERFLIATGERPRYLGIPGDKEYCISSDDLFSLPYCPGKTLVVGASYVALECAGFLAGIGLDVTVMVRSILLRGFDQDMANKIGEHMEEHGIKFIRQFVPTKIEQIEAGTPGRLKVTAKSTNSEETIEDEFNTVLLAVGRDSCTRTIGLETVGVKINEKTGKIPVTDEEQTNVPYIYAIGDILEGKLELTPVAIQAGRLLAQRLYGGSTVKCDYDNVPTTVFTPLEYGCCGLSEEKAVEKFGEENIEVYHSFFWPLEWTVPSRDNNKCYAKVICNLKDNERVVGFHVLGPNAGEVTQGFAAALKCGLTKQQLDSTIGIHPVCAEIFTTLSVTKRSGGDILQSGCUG
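Rat TrxR1, dispensed at 90 nM, was prereduced with 400 uM NADPH (final) for 5 min at ~22 deg C, then incubated with compound 15 min before 400 uM selenite. A first-read NADPH fluorescence drop versus no-compound background flagged substrates.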
GLP1R ag = activates the human GLP-1 receptor; P43220; HEK293 GLP-1R CRE-luciferase, luminescence, 4-6 h; cells express a hypersensitive GLP-1R form; Potency, µM (top dose mostly 45.6 µM), actives largely listed as activators; 0.007% of 380,000 active
GLP1R cytotox = cytotoxicity counter-screen for GLP-1 receptor inverse agonists; HEK293 cAMP-luciferase reporter cells, luminescence, 24 h; Potency, µM (series often up to 38.3 µM), actives largely listed as inhibitors; 0.13% of 410,000 active; AID 624418;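 further: loss of luciferase light is scored as toxicity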
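Quantitative HTS format, 1536 wells, 200 cells/uL seeded. Compounds: 23 nL, 24 h, 37 °C. Detection: luciferase reagent, luminescence at 12 min RT; decreased signal taken as cytotoxic.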
IDH1 R132H inh = blocks human mutant IDH1 R132H enzyme; Potency, µM (doses to about 76.6 µM), most hits filed as inhibitors; AID 602179; 0.093% of 390,000 active; IDH1-R132H enzyme, NADPH consumption, diaphorase/resazurin fluorescence; further: nearly all actives have a fitted effect of over 65% in size
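IDH1-R132H (0.5 ug/mL) preincubated 30 min with compound, then NADPH (0.016 mM) and alpha-KG (2 mM) added; 80 min at RT, pH 7.5. Remaining NADPH coupled via diaphorase/resazurin to fluorescence (540/590 nm); concentration-response curves normalized to no-enzyme control.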
GLP-1R inv ag = acts as inverse agonist at human GLP-1 receptor; 1.6% of 410,000 active; HEK293 GLP-1R CRE-luciferase, luminescence, 24 h; GLP-1R form is constitutively active; P43220; Potency, µM (series often up to 38.3 µM), most hits filed as inhibitors; further: nearly all actives have a fitted effect of over 55% in size
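Assay principle: reduced luminescence from a cAMP-responsive reporter in HEK293 cells co-expressing a constitutively active GLP-1R. Conditions: 24 hr compound incubation, 37 deg C, 5% CO2.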
rTrxR1 inhibitor = inhibitors of rat thioredoxin reductase 1; O89049; recombinant rTrxR1, NADPH fluorescence consumption, selenite substrate; Potency, µM (series often up to 114 µM), most hits filed as inhibitors; 1% of 390,000 active; further: nearly all actives have a fitted effect of over 65% in size
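Rat TrxR1 (90 nM in the dispensed reagent) was pre-reduced with 400 uM NADPH for 5 min at room temperature, then incubated with compound for 15 min. After 400 uM selenite was added, NADPH fluorescence (Ex 340/Em 450 nm) was followed for 8 min.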
Of the large screens only hits and unclear results are named; the others gave an inactive call. An excerpt weighted towards active compounds, which were near 2.7% of everything screened. The call rests on the fitted dose curve; in most records, active means well fitted curve in the direction sought with a large enough effect; inconclusive means small, poorly fitted or top-dose-only effect, or another doubt; inactive means no such curve, though single readings can be large; an effect the other way counts as inactive or inconclusive.

Clc1ccc(Cn2ncc3c(N4CCN(c5ccccc5)CC4)ncnc32)cc1	none (no result: TrxR1 substrate, IDH1 R132H inh, rTrxR1 inhibitor)
Oc1ccccc1-c1cc(-c2ccco2)[nH]n1	none
O=C(CCl)N(c1ccc(Cl)cc1)c1c[nH]c2ccccc12	GLP1R cytotox inconclusive, IDH1 R132H inh inconclusive, GLP-1R inv ag inconclusive, rTrxR1 inhibitor 0.447µM
CCN(Cc1ccccc1)Cc1c(O)ccc2oc(C)c(C(=O)Nc3ccccc3C)c12	GLP-1R inv ag inconclusive (no result: GLP1R ag)
CC1(C)CC(=O)C(C(C2=C(O)CC(C)(C)CC2=O)c2ccc(O)c([N+](=O)[O-])c2)=C(O)C1	rTrxR1 inhibitor 13µM
CCN(CC)C(=O)c1c(NC(=O)c2ccccc2)sc(C)c1C	none
COc1cccc(CNC(=O)c2sc3ncccc3c2-n2c(C)ccc2C)c1OC	none (no result: GLP1R ag)
O=C(CNC(=O)c1ccccc1)OCC(=O)c1ccc2ccccc2c1	none (no result: GLP1R ag, GLP1R cytotox, IDH1 R132H inh, GLP-1R inv ag)
COc1ccc(CCNC(=O)c2cc(=O)[nH]c3ccc(S(=O)(=O)N4CCCCC4C)cc23)cc1OC (configuration not stated)	none (no result: GLP1R ag)
O=C(Nc1ccc(Cl)cc1)N1CCC(CO)(Cc2ccccc2)CC1	GLP-1R inv ag 7.9µM
CCc1ccc(NC(=O)CCc2ccc(CC)o2)cc1	GLP-1R inv ag 10µM
CCn1c(COc2ccccc2OC)nc2ccccc21	none
COc1cccc(NC(=O)C(c2ccccc2)N2CCCCC2)c1 (configuration not stated)	GLP-1R inv ag inconclusive
CC(C)(CNC(=O)/C=C/c1ccc(F)cc1)CNC(=O)/C=C/c1ccc(F)cc1	GLP-1R inv ag 6.31µM
COc1ccc2nc(C)cc(NCc3cccc(C(F)(F)F)c3)c2c1	GLP1R cytotox inconclusive, GLP-1R inv ag 2.82µM
COc1ccc(CCn2c(N)cc(=O)[nH]c2=S)cc1OC	GLP1R ag 10µM
CCOC(=O)Cc1ccc(NC(=O)c2ccc(C(C)(C)C)cc2)cc1	GLP-1R inv ag 5.01µM
O=C(NCc1nnc(SCc2ccc(F)cc2)n1-c1ccc(F)cc1)C12CC3CC(CC(C3)C1)C2	GLP1R cytotox inconclusive, GLP-1R inv ag 7.08µM
CCCN1C(C(=O)c2ccccc2)=C(OC(=O)COc2ccccc2)c2ccccc2S1(=O)=O	GLP-1R inv ag inconclusive, rTrxR1 inhibitor inconclusive (no result: GLP1R ag)
CC1=Nc2cc(C(=O)NC3CCC(C)CC3)ccc2Sc2c(C)ccc(C)c21 (configuration not stated)	GLP1R cytotox inconclusive, GLP-1R inv ag 0.794µM
CC1CCN(C(C(=O)Nc2ccc(C(C)C)cc2)c2ccc3c(c2)OCO3)CC1 (configuration not stated)	GLP-1R inv ag 4.5µM
CN(C)S(=O)(=O)c1cccc(NC(=O)COC(=O)/C=C/c2ccc(Br)o2)c1	rTrxR1 inhibitor inconclusive
COc1ccc(OC)c(NC(=O)CSC2=Nc3ccccc3C3=NC(CC(=O)NCc4ccco4)C(=O)N23)c1 (configuration not stated)	GLP-1R inv ag 11µM (no result: GLP1R ag)
CCCCOc1ccc(C(=O)CCN2CCCCC2)cc1	rTrxR1 inhibitor 3.2µM
CC(C)CNC(=S)Nc1ccccc1F	none
COc1ccc(OC)c(CNC(=O)CCCc2cn(C)c3ccccc23)c1	GLP-1R inv ag inconclusive
COc1ccc(CCNC(=O)/C=C/c2ccco2)cc1OC	rTrxR1 inhibitor 7.94µM
CCOC(=O)c1cc(-c2ccccc2)n(CCCC(=O)Nc2ccc(C)c(Cl)c2)c1C	GLP-1R inv ag inconclusive (no result: GLP1R ag)
COc1ccc(-c2cc(C)nc(SCc3cccc(C(=O)O)c3)n2)cc1	none
O=C(Nc1ccc2nc3n(c(=O)c2c1)CCCCC3)c1cc([N+](=O)[O-])ccc1F	GLP1R cytotox inconclusive, GLP-1R inv ag 11.2µM
COc1ccccc1Nc1ncnc2c1c(C)c(C)n2CCCN(C)C	GLP-1R inv ag 2.24µM
Cn1c(=NC(=O)c2ccco2)sc2ccccc21	none
Cc1ccc(N2C(=O)CC(Sc3cccs3)C2=O)cc1 (configuration not stated)	rTrxR1 inhibitor 79.4µM
Cc1c(CCNC(=O)C(C)(C)C)sc2nc(-c3ccc(F)cc3)nn12	none (no result: GLP1R ag, IDH1 R132H inh)
Cc1cccc(NC(=S)NC(=O)/C=C/c2ccco2)c1	GLP1R ag inconclusive, GLP1R cytotox inconclusive, GLP-1R inv ag inconclusive, rTrxR1 inhibitor 22µM
Cc1ccc(CNC(=O)[C@H](C)[C@H]2C[C@]2(C)[C@H](NC(=O)OCc2ccccc2)c2ccccc2)o1	GLP-1R inv ag inconclusive, rTrxR1 inhibitor 56µM
CCOC(=O)c1c(S(=O)(=O)N2CCN(c3cccc(C(F)(F)F)c3)CC2)c(C)n(C)c1C	none (no result: GLP1R ag)
CCOC(=O)NC1(NC2CCCCC2)Oc2ccccc2O1	rTrxR1 inhibitor 32µM
COc1ccc(-n2c(/C=C/c3cccc(C(F)(F)F)c3)nc3ccccc3c2=O)cc1Cl	GLP-1R inv ag inconclusive (no result: GLP1R ag)
CS(=O)(=O)c1ccc(Sc2nc3ccccc3[nH]2)c([N+](=O)[O-])c1	none
Cc1ccc(-c2cc(C(=O)OCC(=O)c3ccccc3)c3cccc(Cl)c3n2)cc1	none (no result: GLP1R ag)
O=C(OCn1ncc(Cl)c(Cl)c1=O)c1ccc(C(F)(F)F)cc1	rTrxR1 inhibitor 17.8µM
CCOc1ccc(CCNC(=O)/C=C/c2ccco2)cc1OCC	rTrxR1 inhibitor 20µM
CC1(C)CC(=O)C(N=Nc2ccc(C(F)(F)F)cc2[N+](=O)[O-])=C(O)C1	none
COc1cc(C)c(C)cc1S(=O)(=O)Nc1cccc(-c2ccc(N3CCOCC3)nn2)c1	none (no result: GLP1R ag)
Nc1nonc1-n1nnc(C(=O)N/N=C/C=C/c2ccccc2)c1CSC1=NCCS1	GLP1R cytotox inconclusive, GLP-1R inv ag 7.94µM
CC(=O)N1N=C(c2c(-c3ccccc3)c3cc(Br)ccc3[nH]c2=O)CC1c1ccco1 (configuration not stated)	GLP-1R inv ag inconclusive, rTrxR1 inhibitor 50µM
CC(=O)N1CCN(C(=O)CC2OC(=O)c3ccccc32)CC1 (configuration not stated)	rTrxR1 inhibitor 2.51µM
Cc1c(Cl)cccc1NC(=O)Nc1nnc(N(C)Cc2ccccc2)s1	none (no result: GLP1R ag)
CC(/C=C/c1ccco1)=N\NC(=O)c1cc(C)[nH]n1	rTrxR1 inhibitor 16µM
CCOc1cc(CNCCCN2CCOCC2)cc(Br)c1OCc1ccccc1Cl	GLP1R cytotox inconclusive, GLP-1R inv ag 4.5µM
Cc1ccc(N2C(=O)C(CN3CCCC3)C2c2ccccc2)cc1 (configuration not stated)	GLP-1R inv ag 10µM
O=C(Nc1nccs1)c1cc(-c2ccco2)nc2ccccc12	none

Assay outcomes as filed in PubChem BioAssay.
